Measured values published in PubChem BioAssay AID623911 (Vanderbilt High Throughput Screening Facility, 2012).
In all, about 2,100 compounds went through this assay and about 770 (37%) were called active.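 How the source made its calls: active means by-eye trace score of 1 for enhancers or -1 for inhibitors, so actives lie on both sides (some results past the limit were not filed as active); inactive means score 0, or 3 fluorescent, or 4 baseline rise.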 The list shows a part of the results.

Target: G protein-activated inward rectifier potassium channel 2 (Homo sapiens) + G protein-activated inward rectifier potassium channel 1 (Homo sapiens) (UniProt P48051+P48549)
Sequence (P48051 whole entry, looked up): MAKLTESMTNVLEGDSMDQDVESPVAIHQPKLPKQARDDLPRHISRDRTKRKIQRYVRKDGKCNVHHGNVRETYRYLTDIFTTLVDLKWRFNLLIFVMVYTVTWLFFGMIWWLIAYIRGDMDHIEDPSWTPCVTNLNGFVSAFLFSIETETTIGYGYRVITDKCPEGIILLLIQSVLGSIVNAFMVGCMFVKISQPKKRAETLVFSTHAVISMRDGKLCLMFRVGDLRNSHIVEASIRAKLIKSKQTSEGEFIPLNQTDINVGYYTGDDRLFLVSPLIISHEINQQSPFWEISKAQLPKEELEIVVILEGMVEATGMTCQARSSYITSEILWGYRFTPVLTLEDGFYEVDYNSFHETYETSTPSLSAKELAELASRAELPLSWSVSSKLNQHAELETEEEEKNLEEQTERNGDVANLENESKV
Sequence (P48549 whole entry, looked up): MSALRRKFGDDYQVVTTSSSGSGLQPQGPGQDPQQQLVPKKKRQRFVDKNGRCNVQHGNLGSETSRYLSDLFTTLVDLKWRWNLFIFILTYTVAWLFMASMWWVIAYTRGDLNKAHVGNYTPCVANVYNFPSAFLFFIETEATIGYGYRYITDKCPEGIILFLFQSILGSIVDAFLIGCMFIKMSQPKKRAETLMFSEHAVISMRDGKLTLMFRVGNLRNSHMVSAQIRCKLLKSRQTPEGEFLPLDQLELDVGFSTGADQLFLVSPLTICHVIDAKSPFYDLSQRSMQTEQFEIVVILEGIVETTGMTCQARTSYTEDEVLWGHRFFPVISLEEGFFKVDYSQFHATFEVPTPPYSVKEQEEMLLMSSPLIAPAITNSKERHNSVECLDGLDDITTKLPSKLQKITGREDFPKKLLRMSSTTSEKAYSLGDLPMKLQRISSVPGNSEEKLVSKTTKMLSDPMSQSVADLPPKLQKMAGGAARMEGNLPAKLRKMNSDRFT
Assay: GIRK1/2 thallium flux modulators, retest, confirmation, cell-based, HEK293 rmGlu8/hGIRK1/2, FluoZin-2 (AID 623911)
Conditions: HEK293 rmGlu8/hGIRK1/2, thallium flux FluoZin-2; actives lie on both sides; glutamate co-added at its EC20 level

Structure (SMILES) | manual score
O=C(COc1ccc(Cl)cc1Cl)Nc1ccccn1 | 0 (inactive)
CCCCn1c(SCc2nc(N)nc(Nc3ccccc3C)n2)nc2ccccc2c1=O | 0 (inactive)
CN1CCN(CC(=O)N2c3ccccc3C(C)(c3ccccc3)CC2(C)C)CC1 (centres undefined) | -1 (active)
O=C(NC(=S)N(CCc1ccccc1)CCc1ccccc1)c1ccco1 | 1 (active)
Fc1ccccc1NC(=S)NN(Cc1ccccc1)c1ccccc1 | -1 (active)
CCC(C)(C)NC(=O)C(c1ccc(F)cc1)N(Cc1ccco1)C(=O)c1cnccn1 (centres undefined) | 0 (inactive)
Fc1ccc(NC(=S)N/N=C/c2ccc(F)c(F)c2)c(F)c1 | 1 (active)
Cc1conc1NC(c1cccs1)c1ccc2cccnc2c1O (centres undefined) | 0 (inactive)
CCOc1cc(C)nc(N2CCN(C3CCCCC3)CC2)n1 | -1 (active)
Cn1c(=O)c(NCCc2ccccc2)c2c3c(cccc31)C(=O)c1ccccc1-2 | 3 (inactive)
CCOC(=O)N1CCN(c2c(F)cc3[nH]c(=S)[nH]c3c2Br)CC1 | -1 (active)
O=C(c1ccco1)N1CCN(C(=O)c2cnn3c2NC(c2cccs2)CC3C(F)(F)F)CC1 (centres undefined) | 0 (inactive)
CC12CN(Cc3ccccc3)CC(C)(CN(Cc3ccccc3)C1)C2=NO | -1 (active)
O=C(O)c1oc2ccccc2c1CSc1ccccn1 | 0 (inactive)
CN(C)C(=O)CSc1cccc2cccnc12 | 0 (inactive)
COc1ccc(C(=O)Nc2ccc(Oc3ncnc4sc(-c5ccccc5)cc34)cc2)cc1OC | 0 (inactive)
FC(F)(F)Oc1ccc(NC(=S)NCc2ccccc2)cc1 | 0 (inactive)
CCc1c(C)nc(SCC(=O)N2CCc3ccccc32)[nH]c1=O | 3 (inactive)
CCOC(=O)c1ccccc1NC(=O)CSc1nnc(Cc2cccn2C)n1-c1ccc(C)cc1 | -1 (active)
CCC1(C)CC(c2csc(N)n2)CCO1 (centres undefined) | 0 (inactive)
CCCC(=O)Nc1ccc(NC(=O)C2CC2)cn1 | 0 (inactive)
CCOC(=O)c1ccc(NC(=O)N2CCN(Cc3cccc(F)c3)CC2)cc1 | -1 (active)
O=[n+]1c2c(n([O-])c3cc(F)c(N4CCCC4)cc31)CCCC2 | 3 (inactive)
Fc1cccc2sc(Nc3nnc(-c4ccco4)o3)nc12 | 1 (active)
Oc1[nH]c2ccccc2c1N=NC(=S)NCC1CCCO1 (centres undefined) | 0.5 (inactive)
CN(c1ccc(OCC(=O)OCC(=O)Nc2ccccc2F)cc1)S(=O)(=O)c1cccs1 | 0 (inactive)

Structure (SMILES) | manual score
Cn1cccc1-c1nc2ccc(NC(=O)c3cccs3)cc2[nH]1 | 0 (inactive)
CCN(C(=O)CSc1nc2ccccc2n1CCc1ccccc1)C1CCS(=O)(=O)C1 (centres undefined) | 0 (inactive)
CCOC(=O)C1=C(CC)Nc2ccccc2N=C1NC(=O)c1ccc(S(=O)(=O)N(C)C)cc1 | 0 (inactive)
Clc1cccc(-c2ccc(/C=N/n3cnnc3)o2)c1Cl | 0 (inactive)
O=C(COc1ccccc1)NC(=S)N1CCc2ccccc21 | 1 (active)
CCCCc1ccc(NC(=S)Nc2cccnc2)cc1 | 1 (active)
COC(=O)c1c(NS(=O)(=O)c2cccs2)sc2c1CCCC2 | 1 (active)
COC(=O)c1ccc(NC(=O)C23CC4CC(C2)CC(n2cncn2)(C4)C3)cc1 | 0 (inactive)
CCC1=NN(C(=O)c2cccc(Br)c2)C(O)(c2ccc(Br)cc2)C1 (centres undefined) | 0 (inactive)
O=C(Nc1ncc(Br)s1)C(Cc1ccccc1)n1cccc1 (centres undefined) | 1 (active)
Cc1ccc(CNC(=O)Cc2csc(Nc3nc(=S)[nH]c4ccccc34)n2)cc1 | 0.5 (inactive)
Fc1ccc(/C=N/NC(=S)Nc2ccc(Cl)cc2)cc1F | 0 (inactive)
CCSc1nnc(NC(=O)c2nn(C(C)C)c(=O)c3ccccc23)s1 | 0 (inactive)
CN(Cc1ccccc1)C(=S)NC(=O)c1ccc(-c2ccccc2)cc1 | 0 (inactive)
O=C(Nc1nc(-c2cc3ccccc3oc2=O)cs1)c1ccc(Br)o1 | 0 (inactive)
Cc1ccc(NC(=O)COc2cccnc2[N+](=O)[O-])cc1S(=O)(=O)N1CCCCC1 | 1 (active)
O=S(=O)(Cc1ccccc1)N1CCc2ccccc21 | 3 (inactive)
CCCCN(CCCC)C(=S)NC(=O)C(C)(C)C | 1 (active)
COc1ccc(-c2nnc(NC(=O)c3ccc(S(=O)(=O)N4CCCc5ccccc54)cc3)o2)cc1 | 0 (inactive)
CO/N=C(\Cn1ncc(N2CCCC2)c(Cl)c1=O)c1ccc(Cl)cc1 | -1 (active)
Cn1c(-c2ccc(-c3ccccc3)cc2)c[nH]c1=S | 0 (inactive)
CCOC(=O)N1CCN(c2ccc3nnnn3n2)CC1 | 0 (inactive)
CC(C)OC(=O)c1c(NS(=O)(=O)c2ccccc2)sc2c1CCCC2 | 1 (active)
O=C(Nc1ccc(CN2CCOCC2)cc1)c1cc2ccccn2n1 | 0 (inactive)
O=C(NC(=S)N1CCN(c2ccc(C(F)(F)F)cc2[N+](=O)[O-])CC1)c1cccs1 | 1 (active)
COc1ccc(/C=C2\SC(=O)NC2=S)cc1OC | 1 (active)

Structure (SMILES) | manual score
COc1ccc(CNCCC(c2ccc(F)cc2)c2ccc(OC)cc2)cc1 (centres undefined) | -1 (active)
CCN1CCCC1CNC(=O)C1CCN(Cc2nc(-c3cccc(Br)c3)oc2C)CC1 (centres undefined) | -1 (active)
CCN(CC)c1ccc2cc(-c3nnc(-c4ccccc4)o3)c(=O)oc2c1 | 3 (inactive)
S=C(NCc1ccc(Cl)cc1Cl)Nc1ccccc1 | 1 (active)
CCOC(=O)CSc1nc(C)c2cc(OC)ccc2n1 | 0 (inactive)
Cc1ccc(-c2[nH]nc3c2C(c2ccoc2)C(C#N)=C(N)O3)cc1C (centres undefined) | 0 (inactive)
CCOc1ccc2nc(/N=C/c3c(C)[nH]n(-c4ccccc4)c3=O)sc2c1 | 1 (active)
NC(=O)c1ccc(Cc2ncc(C(F)(F)F)cc2Cl)s1 | 0 (inactive)
Fc1ccccc1NC(=S)N/N=C/c1ccccc1Br | 0 (inactive)
CCC1(C)Cc2c(sc3c2c(=O)n(C)c2nnc(SCc4ccc5c(c4)OCO5)n32)CO1 (centres undefined) | 0 (inactive)
O=C(Nc1ccc2oc(-c3ccncc3)nc2c1)c1c(F)c(F)c(F)c(F)c1F | 0 (inactive)
CCc1c(O)nc(SCC(=O)Nc2ccc(OC)cc2)n(C2CCCCC2)c1=O | 0 (inactive)
Cc1cccc2cc(/C=C3\N=C(c4ccccc4)OC3=O)c(N3CCOCC3)nc12 | 3 (inactive)
CCSc1nnc(NC(=O)C(Cc2ccccc2)n2cccc2)s1 (centres undefined) | 0 (inactive)
CC(C)CC(=O)NC(=S)Nc1nc(-c2cccc3ccccc23)cs1 | 0 (inactive)
CC(=O)c1c(N2CCCC2)[nH]c(-c2ccccc2)nc1=S | 1 (active)
CCOc1ccccc1-c1c2cc(O)c(=O)cc-2oc2cc(O)c(O)cc12 | 0 (inactive)
O=C1c2ccccc2NC(c2ccc(-c3ccc(Br)cc3)o2)N1O (centres undefined) | 0.5 (inactive)
Cc1nn(CC(=O)Nc2ccc(Cl)c(S(=O)(=O)N(C)C)c2)c(C)c1[N+](=O)[O-] | 1 (active)
CCC(C)NC(=O)c1ccccc1NC(=O)Nc1ccccc1 (centres undefined) | 0 (inactive)
Oc1[nH]c2ccccc2c1N=Nc1nc2ccccc2s1 | 1 (active)
Cc1cccc(C(=O)NNC(=O)C(=O)NC(C)(C)C)c1 | 1 (active)
CC(C)CCNC(=O)C(C)N(Cc1ccc(F)cc1)C(=O)c1ccc(CN2CCCCC2)o1 (centres undefined) | -1 (active)
C/C(=N\O)C(C)NC(=O)c1ccccc1 (centres undefined) | -0.5 (inactive)
O=C(NCc1cccs1)c1cccnc1C(=O)O | 0 (inactive)
CCOP(=O)(c1ccccc1)c1nc(-c2ccccc2C)oc1N1CCCCC1 (centres undefined) | -1 (active)

Structure (SMILES) | manual score
CN=C1SC(C(=O)O)CC(=O)N1C (centres undefined) | 0 (inactive)
COc1ccc(OC)c(-c2c3cc(O)c(=O)cc-3oc3cc(O)c(O)cc23)c1 | 0 (inactive)
O=C(Nc1nc(-c2ccccn2)cs1)c1ccc(Br)s1 | 0 (inactive)
CC1=NN(C(N)=S)C(=O)C1N=Nc1ccc(C)cc1C (centres undefined) | 0.5 (inactive)
c1ccc2c(N3CCCCCC3)nc(-c3ccncc3)nc2c1 | -1 (active)
c1ccc(Cc2nnc(-c3ccccc3)o2)cc1 | 0 (inactive)
Cc1cccc(NC(=O)NC(C)CCc2ccccc2)c1 (centres undefined) | 1 (active)
COc1ccccc1NC(=S)NCCc1ccc(Cl)cc1 | 0 (inactive)
COc1ccc(CCC(=O)NCc2cnn(C)c2)cc1 | 0 (inactive)
Cc1ccc(C2CC2C(=O)NNC(=S)Nc2ccc(Cl)cc2)cc1 (centres undefined) | 0 (inactive)
Cc1[nH]c2ccccc2c1CN1CCc2ccccc2C1 | 0 (inactive)
O=C(NNC(=O)c1sccc1-n1cccc1)c1ccc(Cl)cc1 | 1 (active)
CCCSc1nc(C)nc2c1c(=O)n(C)c(=O)n2C | 0 (inactive)
CCCc1ccc(OCC(=O)NNC(=S)NC(=O)c2ccco2)cc1 | 1 (active)
COC(=O)COn1c(SC(C)C)nc2ccccc2c1=O | 0 (inactive)
Cn1cc(CCC(=O)NCc2ccc3c(c2)OCO3)c2ccccc21 | 0 (inactive)
O=C(NC(=S)NCCC1=CCCCC1)c1cncc(Br)c1 | 0 (inactive)
Cc1cc(C)c2nc(NC(=O)c3cc(C)on3)sc2c1 | 1 (active)
COc1cccc(N2CCN(c3c4c(nc5ncnn35)CCC4)CC2)c1 | 0 (inactive)
Cc1ccccc1NC(=S)c1nc2ccccc2[nH]1 | 1 (active)
CCCCN(CCCC)C(=S)N/N=C/c1c(C)[nH]n(-c2ccccc2)c1=O | 1 (active)
O=C(NC(=S)N1CCN(c2ccc([N+](=O)[O-])cc2)CC1)c1ccc(F)cc1 | 1 (active)
CCN1C(=O)/C(=C/c2ccc(C)s2)NC1=S | 1 (active)
N#Cc1c(N2CCN(C(=O)c3ccccc3)CC2)nc(-c2ccccc2)c2c1CCCC2 | 0 (inactive)
Cc1ccc(C(=O)NNC(=S)NC(=O)c2ccc(Cl)cc2Cl)cc1 | 0.5 (inactive)
C1CCC2(CC1)OCC1(CO2)COC2(CCCCC2)OC1 | 0 (inactive)
